30 compounds from ChEMBL document CHEMBL1157539, “Thousands of chemical starting points for antimalarial lead identification” (Nature, 2010) can be followed below.

As usually defined, the Inhibition is the percentage by which the read-out fell short of the control. A higher Inhibition goes with a response far below the control.

Holding throughout (assay type): functional
Assay [1] relates to Plasmodium falciparum. As to the kind of experiment: GSK_TCMDC: Inhibition of Plasmodium falciparum 3D7 in whole red blood cells, using parasite LDH activity as an index of growth. Test compounds present at 2uM.
Assay [2] deals with Plasmodium falciparum. As to the kind of experiment: GSK_TCMDC: Inhibition of Plasmodium falciparum Dd2 in whole red blood cells, using parasite LDH activity as an index of growth. Test compounds present at 2uM.
Assay [3] deals with HepG2. Nature of the assay: GSK_TCMDC: Percent inhibition of human HepG2 cell line. Test compounds present at 10uM.

With `COc1ccccc1CNc1ccnc(N2CC(Oc3ccc(F)cc3)C2)n1`, the Inhibition amounted to 97% in assay [1], 95% in assay [2] and 2% in assay [3].

On to `CCOc1ccc(-c2nc(NC(=O)COc3ccc(OC)cc3)sc2C)cc1`, for which the Inhibition is listed as 99% in assay [1], 87% in assay [2] and 0% in assay [3].

With `O=C(Nc1cc(=O)[nH]c2nc(-c3ccccc3)nn12)C1CCCCC1`, the Inhibition in assay [1] worked out at 86%; in assay [2], 89%; in assay [3] it was 0%.

For the compound `COc1ccc(CN2CCC(CNCCc3ccccc3Cl)CC2)cc1.O=C(O)C(F)(F)F`, the Inhibition is reported as 87% in assay [1], 17% in assay [2] and 36% in assay [3].

`Cc1[nH]c(C)c(-c2ccc(OCCOc3ccc(C(F)(F)F)cn3)cc2)c(=O)c1Br`: the values for the Inhibition in assay [1], in assay [2] and in assay [3] were 97%, 97% and 25%, respectively.

As for `CC(C)(C)OC(=O)NCc1ccc(Nc2nnc(-c3ccc(OCC(=O)NC[C@@H]4CC[C@H]5C[C@@H]4C5(C)C)c([N+](=O)[O-])c3)o2)cc1`, the Inhibition in assay [1] is 94%; in assay [2], 52%; in assay [3] it was 29%.

For `Cn1nc(-c2ccc(CNC3CCc4ccccc43)cc2)c2cnc(NCCN3CCCC3)nc21` (stereo not given), the Inhibition in assay [1] is listed as 99%; in assay [2], 17%; in assay [3], 21%.

On to `CCCCCCCN1CC[C@@H](CCCc2ccnc3ccc(OC)cc23)[C@@H](CCN)C1.O=C(O)C(=O)O`, for which the Inhibition in assay [1] is listed as 100%; in assay [2] it was 11%; in assay [3], 50%.

`C=CCc1cc(Br)ccc1OCCCOc1c(N)nc(N)nc1N.Cl`: the Inhibition was 92% in assay [1], 0% in assay [2] and 47% in assay [3].

Turning to `O=C(NC1CCCC1)c1ccc(N2CCC(NCc3cc4cc(Cl)ccc4[nH]3)CC2)cc1`, the Inhibition in assay [1] was determined as 91%; in assay [2], 0%; in assay [3], 21%.

Turning to `COc1ccc2nccc([C@@H](O)CN3CCC(NC(=O)C(c4cc5ccccc5o4)N4CCN(c5ccccc5OC)CC4)CC3)c2c1` (stereo not given in full), the values for the Inhibition in assay [1], in assay [2] and in assay [3] were 99%, 83% and 14%, respectively.

Consider `Cc1nc(-c2ccc(-c3ccc(NC(=O)c4coc5ccc(N6CC(C)N(C)C(C)C6)cc45)cc3)c(C)c2)no1.Cl` (stereo not given), for which the Inhibition in assay [1] is given as 96%; in assay [2] it was 46%; in assay [3] it was 21%.

Regarding `C=CCN(c1nc(NC)nc(NCc2c(OC)cccc2OC)n1)C1CCCC1`, the Inhibition in assay [1] amounted to 85%; in assay [2] it was 70%; in assay [3] it was 18%.

For `CCOC(=O)c1cn(CC)c2cc(N(C)CCc3ccc(OC)c(OC)c3)c(F)cc2c1=O.Cl`, the Inhibition is reported as 92% in assay [1], 96% in assay [2] and 9% in assay [3].

Regarding `CO/C(=C\C=C\c1cc2cc(Cl)c(Cl)cc2[nH]1)C(=O)NC1CCN(CCCc2ccccc2)CC1`, the Inhibition in assay [1] is given as 93%; in assay [2], 75%; in assay [3], 59%.

As for `COC(=O)Nc1ccc(-c2ccc(C(=O)NC3CCN(C[C@H](O)c4ccnc5ccc(OC)cc45)CC3)cc2)c(C)c1`, the Inhibition worked out at 100% in assay [1], 97% in assay [2] and 32% in assay [3].

As to `Cc1ccc2[nH]c(-c3ccc(C=CC(=O)NC4CCN(Cc5ccccc5)CC4)cc3)nc2c1`, the figures for the Inhibition in assay [1], in assay [2] and in assay [3] were 100%, 92% and 9%, respectively.

On to `O=S(=O)(c1cc(Cl)c(Cl)cc1Cl)N1CCCCC(c2ccc(C(F)(F)F)cc2)=N1`, for which the Inhibition is on record as 98% in assay [1], 99% in assay [2] and 9% in assay [3].

Take `COc1ccc(-c2cccc(NC(=O)c3ccc(Cl)cc3)c2)cc1CN1CCCC1.O=C(O)C(F)(F)F`: the Inhibition in assay [1] is 97%; in assay [2] it was 52%; in assay [3] it was 55%.

On to `C1=CN(Cc2ccccc2)C=CC1=C1C=Nc2ccccc21`, for which the Inhibition in assay [1] is on record as 90%; in assay [2], 69%; in assay [3], 8%.

`CCCC[C@H](NC(=O)OC(C)(C)C)C(=O)Nc1ccc(Cc2ccc(NC(=O)[C@H](CCCC)NC(=O)OC(C)(C)C)cc2)cc1`: the Inhibition in assay [1] stood at 95%; in assay [2], 71%; in assay [3], 5%.

Turning to `Cc1cccc2nc(-c3ccc(-c4cccc(CNCCN(C)C)c4)cc3)[nH]c12.O=C(O)C(F)(F)F`, the figures for the Inhibition in assay [1], in assay [2] and in assay [3] were 100%, 98% and 6%, respectively.

For `Cc1cccc2nc(-c3ccc(-c4ccc(NC(=O)CN5CCN(C)CC5)cc4)cc3)[nH]c12`, the Inhibition turned out to be 100% in assay [1], 83% in assay [2] and 29% in assay [3].

`Cc1ccccc1Cn1c(CN2CCC(C(=O)NC3CC3)CC2)cc2ccccc21`: the Inhibition in assay [1] turned out to be 97%; in assay [2] it was 96%; in assay [3], 7%.

As for `CN1CCN(c2ccc(Nc3nc(N)c4ccn(C5CCC5)c4n3)cc2)CC1.O=C(O)C(F)(F)F`, the Inhibition in assay [1] was 93%; in assay [2], 47%; in assay [3], 0%.

For the compound `CN(C)c1ccc(-c2csc(C(=O)NC3CCN(Cc4ccc(C(C)(C)C)cc4)C3)c2)cc1.O=C(O)C(F)(F)F` (stereo not given), the Inhibition worked out at 99% in assay [1], 50% in assay [2] and 26% in assay [3].

In the case of `Cc1cccc(-c2ccc3c(c2)CC(NCc2cccc(-n4ccnc4)c2)C3)c1` (stereo not given), the Inhibition in assay [1] stood at 100%; in assay [2], 49%; in assay [3], 11%.

Regarding `CC1CCCCN1CCCNc1nc(NCc2ccccc2)c2ccccc2n1` (stereo not given), the Inhibition is 95% in assay [1], 14% in assay [2] and 24% in assay [3].

Turning to `COc1ccccc1C1CCN(CCCCNC(=O)c2ccc(NC(=O)c3ccc(Cl)cc3)cc2)CC1`, the Inhibition in assay [1] is recorded as 95%; in assay [2], 12%; in assay [3], 21%.

Take `Cl.O=C(/C=C/c1cccc(Cl)c1)Nc1ccc2nc(CN3CCCC3)ccc2c1`: the Inhibition in assay [1] was 99%; in assay [2], 42%; in assay [3] it was 47%.
